Experimental data published in PubChem BioAssay.
Values without a mark were called inactive. For some assays here: Entries with a potency or affinity are not part of this list. Active and inactive are the calls of the source. Unless noted, no rule for the calls is given here.

Columns and labels:
[1] = antimalarial activity against Dd2 strain (AID 2302;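 active = growth inhibition above 50% at the single 2 µM test dose, taken to imply half-maximal potency below 2 µM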;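 also: 0% = DMSO untreated growth and 100% = chloroquine plus artemisinin killed control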); settings: P. falciparum Dd2 in RBCs, LDH growth readout, 72 h; at 2 µM; hits give high values
[2] = HepG2 cytotoxicity, primary screen, cytotoxicity control for P. falciparum antimalarial project, cell-based, ATP luminescence (AID 2303;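 active = inhibition above 50%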;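 also: 0% = DMSO wells and 100% = digitonin-killed cells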); settings: HepG2 viability, 24-48 h, at 10 µM, hits give high values
[3] = target: L-lactate dehydrogenase (Plasmodium falciparum (isolate CDC / Honduras)) (UniProt Q27743); experiment: PfLDH activity inhibition – cell lysate, 3D7 strain, counter-screen for P. falciparum growth inhibition project (AID 2304);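 also: 0% = vehicle and 100% = reference inhibitor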; settings: P. falciparum 3D7 crude extract, LDH APAD/NBT absorbance; at 2 µM; hits give high values
L-lactate dehydrogenase (Plasmodium falciparum (isolate CDC / Honduras)), sequence (Q27743 whole entry, looked up): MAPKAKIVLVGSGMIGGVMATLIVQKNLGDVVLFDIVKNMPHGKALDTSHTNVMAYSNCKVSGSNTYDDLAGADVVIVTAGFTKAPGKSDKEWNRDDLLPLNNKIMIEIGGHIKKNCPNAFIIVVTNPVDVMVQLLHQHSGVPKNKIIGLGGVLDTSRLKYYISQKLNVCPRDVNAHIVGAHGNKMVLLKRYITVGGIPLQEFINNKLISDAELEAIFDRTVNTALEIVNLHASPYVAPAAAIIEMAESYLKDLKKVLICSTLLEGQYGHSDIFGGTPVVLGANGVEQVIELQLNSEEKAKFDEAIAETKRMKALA

[4] = inhibition of 3D7 malaria parasite growth – strain 3D7 (AID 2306);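 also: 0% = DMSO wells and 100% = chloroquine plus artemisinin control wells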; settings: P. falciparum 3D7 erythrocytic growth, LDH absorbance, 72 h; at 2 µM; hits give high values
[5] = target: Calcium-dependent protein kinase 1 (Plasmodium falciparum (isolate 3D7)) (UniProt P62344); experiment: PfCDPK1 kinase inhibitors, biochemical, TCAMS library (AID 1159585; cut-off not given, nearly all actives have IC50 up to about 0.98 µM;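 also: inhibitors leave more ATP so luminescence rises with inhibition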); settings: recombinant PfCDPK1, Kinase-Glo ATP depletion luminescence
Calcium-dependent protein kinase 1 (Plasmodium falciparum (isolate 3D7)), sequence (P62344 whole entry, looked up): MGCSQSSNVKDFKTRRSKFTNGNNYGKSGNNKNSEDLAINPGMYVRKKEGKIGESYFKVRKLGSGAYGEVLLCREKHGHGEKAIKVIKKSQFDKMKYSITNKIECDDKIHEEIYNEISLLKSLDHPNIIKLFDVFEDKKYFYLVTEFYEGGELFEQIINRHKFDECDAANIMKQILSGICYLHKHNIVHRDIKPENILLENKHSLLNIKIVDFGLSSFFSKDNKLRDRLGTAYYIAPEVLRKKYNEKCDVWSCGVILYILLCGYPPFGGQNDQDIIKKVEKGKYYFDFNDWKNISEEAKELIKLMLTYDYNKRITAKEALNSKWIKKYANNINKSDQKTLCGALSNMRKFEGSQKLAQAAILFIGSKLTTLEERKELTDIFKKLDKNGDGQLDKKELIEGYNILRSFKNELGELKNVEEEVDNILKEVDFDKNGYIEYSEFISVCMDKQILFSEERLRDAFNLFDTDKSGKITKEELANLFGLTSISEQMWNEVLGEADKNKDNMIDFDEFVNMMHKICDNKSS

[6] = target: Plasmodium falciparum protein kinase 6 (PK6, PF3D7_1337100) (UniProt Q8IDW1); experiment: PfPK6 kinase inhibitors, biochemical, TCAMS library (AID 1159586); settings: recombinant PfPK6, Kinase-Glo ATP depletion luminescence
Plasmodium falciparum protein kinase 6 (PK6, PF3D7_1337100), sequence (Q8IDW1 1-305): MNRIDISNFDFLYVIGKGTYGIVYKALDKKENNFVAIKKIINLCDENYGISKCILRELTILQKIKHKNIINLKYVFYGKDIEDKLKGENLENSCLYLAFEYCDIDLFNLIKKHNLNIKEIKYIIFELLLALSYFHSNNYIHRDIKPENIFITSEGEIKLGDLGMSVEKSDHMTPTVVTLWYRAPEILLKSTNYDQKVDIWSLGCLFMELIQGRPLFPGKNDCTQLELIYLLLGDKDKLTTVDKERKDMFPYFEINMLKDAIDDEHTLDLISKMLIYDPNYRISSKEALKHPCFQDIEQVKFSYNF

[7] = target: Protein kinase 7 (PK7), Plasmodium falciparum 3D7 (PF3D7_0213400) (UniProt Q7YTF7); experiment: inhibition of Plasmodium PK7 catalytic activity – biochemical, TCAMS antimalarial set, Kinase-Glo luminescence (AID 1159587); settings: recombinant PfPK7, Kinase-Glo ATP depletion luminescence
Protein kinase 7 (PK7), Plasmodium falciparum 3D7 (PF3D7_0213400), sequence (Q7YTF7 1-343): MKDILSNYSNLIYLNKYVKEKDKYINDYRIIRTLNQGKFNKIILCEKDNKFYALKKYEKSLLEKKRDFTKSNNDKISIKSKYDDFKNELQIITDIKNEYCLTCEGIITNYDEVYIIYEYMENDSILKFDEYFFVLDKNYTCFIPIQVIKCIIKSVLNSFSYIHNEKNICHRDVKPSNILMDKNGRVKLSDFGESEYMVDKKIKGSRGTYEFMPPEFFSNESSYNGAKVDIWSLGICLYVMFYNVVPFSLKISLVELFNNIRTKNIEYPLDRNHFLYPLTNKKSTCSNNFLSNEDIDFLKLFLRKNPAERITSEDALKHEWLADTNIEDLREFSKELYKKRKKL

[8] = target: Calcium-dependent protein kinase 4 (Plasmodium falciparum (isolate 3D7)) (UniProt Q8IBS5); experiment: PfCDPK4 kinase inhibitors, biochemical, TCAMS library (AID 1159588; cut-off not given, nearly all actives have IC50 up to about 0.91 µM); settings: recombinant PfCDPK4, Kinase-Glo ATP depletion luminescence
Calcium-dependent protein kinase 4 (Plasmodium falciparum (isolate 3D7)), sequence (Q8IBS5 whole entry, looked up): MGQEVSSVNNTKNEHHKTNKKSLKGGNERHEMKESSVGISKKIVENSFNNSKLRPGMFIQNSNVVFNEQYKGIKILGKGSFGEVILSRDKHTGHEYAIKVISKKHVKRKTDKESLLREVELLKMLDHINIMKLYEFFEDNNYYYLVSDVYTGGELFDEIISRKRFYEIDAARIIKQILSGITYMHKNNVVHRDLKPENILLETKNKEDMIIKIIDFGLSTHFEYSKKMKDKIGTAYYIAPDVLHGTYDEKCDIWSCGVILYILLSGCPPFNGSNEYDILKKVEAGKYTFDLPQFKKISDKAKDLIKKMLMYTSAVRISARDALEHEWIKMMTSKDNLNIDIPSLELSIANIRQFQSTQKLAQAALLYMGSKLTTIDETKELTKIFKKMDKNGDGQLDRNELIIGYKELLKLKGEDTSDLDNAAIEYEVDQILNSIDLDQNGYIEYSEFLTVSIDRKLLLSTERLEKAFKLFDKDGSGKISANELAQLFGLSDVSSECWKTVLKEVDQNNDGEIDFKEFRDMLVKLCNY

| SMILES | growth inhibition [1] | inhibition [2] | inhibition [3] [%] | growth inhibition [4] | outcome [5] | outcome [6] | outcome [7] | outcome [8] |
| --- | --- | --- | --- | --- | --- | --- | --- | --- |
| Cc1cccc2[nH]c(-c3ccc(-c4cccc(NC(=O)C(C)CN(C)C)c4)cc3)nc12 (stereo unspecified) | 61% (active) | 20% | 1 | 99% (active) | inactive | inactive | inactive | inactive |
| COc1ccc(Cn2ccc3c4c(N)nc(N)nc4ccc32)cc1 | 93% (active) | 90% (active) | 7 | 101% (active) | inactive | inactive | inactive | inactive |
| CCN1CCC(N(Cc2ccc(-c3ccc(C(F)(F)F)cc3)cc2)C(=O)Cn2c(CCc3cccc(F)c3F)cc(=O)c3ccccc32)C1 (stereo unspecified) | 84% (active) | 43% | 3 | 93% (active) | inactive | inactive | inactive | inactive |
| COc1ccc2nccc([C@@H](O)CN3CCC(NC(=O)COc4nc(SCc5ccc(F)cc5)nc5c4CCC5)CC3)c2c1 | 78% (active) | 29% | -2 | 96% (active) | inactive | inactive | inactive | inactive |
| CCCc1ccc(-c2csc(NC(=O)c3ccc([N+](=O)[O-])o3)n2)cc1 | 13% | 72% (active) | 4 | 85% (active) | inactive | inactive | inactive | inactive |
| Clc1cc(Br)ccc1-c1ccc(CNCC2CCNCC2)o1 | 39% | 100% (active) | 1 | 96% (active) | inactive | inactive | inactive | inactive |
| CCC(C)(CC)C(=O)n1ncc2c3c(N)nc(N)nc3ccc21 | 6% | 73% (active) | -4 | 94% (active) | inactive | inactive | inactive | inactive |
| Cc1cccc2[nH]c(-c3ccc(-c4cccc(CNCc5cccc(N)c5)c4)cc3)nc12 | 87% (active) | 0% | -4 | 101% (active) | inactive | inactive | inactive | inactive |
| OCCNc1nc(Nc2cccc(O)c2)nc2ccccc12 | 55% (active) | 3% | 3 | 96% (active) | inactive | inactive | inactive | inactive |
| NC1=NC2(CCCCC2)N(OCCOc2ccc(Cc3ccccc3)cc2)C(N)=N1 | 22% | 34% | 2 | 86% (active) | inactive | inactive | inactive | inactive |
| CC(=NN=C(N)N)c1ccc2c(ccc3ccccc32)c1 | 15% | 47% | 8 | 100% (active) | inactive | inactive | inactive | inactive |
| Cc1cccc(CC2CC(=O)N(c3ccc([N+](=O)[O-])cc3)C2=O)c1 (stereo unspecified) | 1% | 11% | 2 | 95% (active) | inactive | inactive | inactive | inactive |
| Cc1ccc(F)cc1S(=O)(=O)Nc1cccc(CCN2CCC(N3CCCCC3)CC2)c1 | 9% | 15% | 5 | 96% (active) | inactive | inactive | inactive | inactive |
| Cc1cccc2[nH]c(-c3ccc(-c4ccc(CN5CCCC(N)C5)cc4)cc3)nc12 (stereo unspecified) | 101% (active) | 33% | -3 | 99% (active) | inactive | inactive | inactive | inactive |
| CNC(=O)c1cncc(/C=C/c2ccccc2S(N)(=O)=O)c1 | 77% (active) | 17% | -1 | 100% (active) | inactive | inactive | inactive | inactive |
| COC(=O)c1sc2ccccc2c1NC(=O)c1ccc(C)c(C)c1 | 48% | 4% | -7 | 88% (active) | inactive | inactive | inactive | inactive |
| O=C(Nc1cccc(-c2ccc(CN3CCCC3)cc2)c1)c1cccc(F)c1 | 17% | 20% | -6 | 99% (active) | inactive | inactive | inactive | inactive |
| CCNc1cc(C(=O)N[C@@H](Cc2ccccc2)[C@H](O)CNCc2cccc(-n3ccnc3)c2)cc(N2CCCC2=O)c1 | 96% (active) | 1% | 1 | 99% (active) | inactive | inactive | inactive | inactive |
| CC1CCCCN1S(=O)(=O)c1ccc(NC(=O)c2cc(-c3ccccc3O)n[nH]2)cc1 (stereo unspecified) | 96% (active) | 26% | -1 | 90% (active) | inactive | inactive | inactive | inactive |

| SMILES | growth inhibition [1] | inhibition [2] | inhibition [3] [%] | growth inhibition [4] | outcome [5] | outcome [6] | outcome [7] | outcome [8] |
| --- | --- | --- | --- | --- | --- | --- | --- | --- |
| COc1ccc(O)c(Cc2cnc3nc(N)nc(N)c3c2C)c1 | 74% (active) | 56% (active) | 5 | 94% (active) | inactive | inactive | inactive | inactive |
| CN1CCN(c2ccc(Cl)cc2NC(=O)C2COc3ccccc3O2)CC1 (stereo unspecified) | 44% | 2% | 2 | 99% (active) | inactive | inactive | inactive | inactive |
| CCCC1N=C(N)N=C(N)N1c1ccc(C)c(C)c1 (stereo unspecified) | -2% | 7% | -3 | 95% (active) | inactive | inactive | inactive | inactive |
| Cc1ccc2nc(-c3ccc(C(=O)NC4CCN(Cc5ccccc5)CC4)s3)[nH]c2c1 | 83% (active) | 13% | -5 | 97% (active) | inactive | inactive | inactive | inactive |
| COc1cccc(CNC[C@@H](O)[C@H](Cc2ccccc2)NC(=O)c2cc(N3CCCC3=O)c3[nH]cc(C(C)C)c3c2)c1 | 98% (active) | 5% | 3 | 96% (active) | inactive | inactive | inactive | inactive |
| Cn1cncc1-c1ccc2c(-c3ccsc3)cnc(N)c2c1 | 72% (active) | 41% | -3 | 97% (active) | inactive | inactive | inactive | inactive |
| COc1ccc(CC(=O)Nc2ccc(-c3cccc(-c4nc5c(C)cccc5[nH]4)c3)cc2)cc1O | 30% | 6% | 4 | 96% (active) | inactive | inactive | inactive | inactive |
| CCNc1cc(C(=O)N[C@@H](Cc2ccccc2)[C@H](O)CNCCC(C)(C)C)c(F)c(N2CCCCS2(=O)=O)c1 | 93% (active) | 2% | 2 | 98% (active) | inactive | inactive | inactive | inactive |
| C=Cc1c(C2CCN(CCCCNC(=O)c3ccc(-c4ccc(C#N)cc4)cc3)CC2)ccc2c1CCCC2 | 75% (active) | 75% (active) | 1 | 94% (active) | inactive | inactive | inactive | inactive |
| Cc1ccc(Nc2nc(NN=Cc3ccccc3[N+](=O)[O-])nc(Nc3ccc([N+](=O)[O-])cc3)n2)cc1C | 81% (active) | 4% | 5 | 101% (active) | inactive | inactive | inactive | inactive |
| CC(C)(C)c1cc(C(=O)Nc2cccnc2)cc(C(=O)Nc2cccnc2)c1 | 35% | -12% | -3 | 95% (active) | inactive | inactive | inactive | inactive |
| Cn1nccc1C(=O)NCCNCc1ccc(-c2cccc(-c3nc4ccc(C(F)(F)F)cc4[nH]3)c2)cc1 | 99% (active) | 51% (active) | -8 | 101% (active) | inactive | inactive | inactive | inactive |
| CC(C)CCNC(=O)C1Cc2c([nH]c3ccc(Br)cc23)C2(CCN(CCc3ccccc3)CC2)N1 (stereo unspecified) | 61% (active) | 25% | 2 | 101% (active) | inactive | inactive | inactive | inactive |
| CCc1cccc(OCC2CCCN(c3ccc(C(=O)NC4CC4)cn3)C2)c1 (stereo unspecified) | 73% (active) | -1% | 5 | 94% (active) | inactive | inactive | inactive | inactive |
| O=C(NCc1ccccc1)C1Cc2c([nH]c3ccc(Br)cc23)C2(CCN(Cc3ccccc3)CC2)N1 (stereo unspecified) | 70% (active) | 15% | 1 | 98% (active) | inactive | inactive | inactive | inactive |
| CCN1CCC(N(Cc2ccc(-c3ccc(C(F)(F)F)cc3)cc2)C(=O)CCCCn2c(CCc3cccc(F)c3F)nc(=O)c3ccccc32)CC1 | 77% (active) | 54% (active) | 4 | 90% (active) | inactive | inactive | inactive | inactive |
| O=C(Nc1ccc(-c2ccccc2)c(OCCN2CCNCC2)c1)c1ccc(-c2ccc(Cl)cc2)cc1 | 31% | 92% (active) | -8 | 96% (active) | inactive | inactive | inactive | inactive |
| CCc1cc(OC)c(C(=O)NC2CCN(C[C@H](O)c3ccnc4ccc(OC)cc34)CC2)cc1Br | 56% (active) | 6% | 2 | 98% (active) | inactive | inactive | inactive | inactive |
